PubChem BioAssay AID2435 (The Scripps Research Institute Molecular Screening Center, 2010)
Among all 320,000 compounds or so, about 1,000 (0.31%) were called active. For the sample, actives were picked, then their nearest neighbours and some compounds at random. A number with no mark means an inactive call.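 The calls were made as follows: active = activation above the mean of all tested compounds plus 3 SD, cutoff set per screening run (cut at about 20% in these data); inactive = the rest.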

Each compound was assayed against Oxytocin receptor (Homo sapiens) (UniProt P30559) (assay: human OXTR agonists, primary screen, fluorescence, CHO-OTR cells, Fluo-8 calcium (AID 2435;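 also: peak over basal fluorescence ratio from a 100 s FLIPR kinetic read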)). Settings: Fluo-8 calcium fluorescence, at 3 µM, active compounds read high.
Oxytocin receptor (Homo sapiens), sequence (P30559 whole entry, looked up): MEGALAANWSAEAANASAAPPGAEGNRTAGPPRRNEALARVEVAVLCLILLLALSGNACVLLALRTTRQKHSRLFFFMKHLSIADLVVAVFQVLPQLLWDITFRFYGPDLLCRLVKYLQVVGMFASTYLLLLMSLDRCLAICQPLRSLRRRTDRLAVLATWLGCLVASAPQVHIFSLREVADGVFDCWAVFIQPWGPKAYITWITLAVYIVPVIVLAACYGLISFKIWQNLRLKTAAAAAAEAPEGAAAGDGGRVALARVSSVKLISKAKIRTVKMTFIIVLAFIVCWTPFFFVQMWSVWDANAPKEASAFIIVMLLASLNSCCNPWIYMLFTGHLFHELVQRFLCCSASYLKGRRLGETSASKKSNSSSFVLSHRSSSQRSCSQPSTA

SMILES	activation
O=C(c1cc2nc(-c3ccccc3)cc(-c3ccccc3)n2n1)N1CCC2(CC1)OCCO2	-2.27%
O=C(Cc1ccc(Cl)cc1)NCCN1CCN(C(=O)Cc2ccc(Cl)cc2)CC1	1.31%
CC(=O)NC(=O)NC(C)Cc1ccccc1 (stereo not given)	-0.72%
CC(Cc1ccccc1)NC=O (stereo not given)	-0.34%
CC(Cc1ccccc1)NCCC(c1ccccc1)c1ccccc1 (stereo not given)	23.9% (active)
